# Compound activity: PubChem BioAssay, National Center for Advancing Translational Sciences (NCATS)
# Compounds with a hit are over-represented: about 4.7% of the library has one in this group of screens.
# TRHR PAM – qHTS for Small Molecule Agonists and Allosteric Enhancers of Human TRH Receptor: Primary Screen for Enhancers; Thyrotropin-releasing hormone receptor (Homo sapiens), P34981; TRHR cells, fluo-8 calcium fluorescence, EC20 TRH enhancement; enhancement, % at 2 µM; 0.66% of 360,000 active; in the data active = enhancement above about 30%; also: 0% is about no effect
# Target sequence (P34981 whole entry, looked up): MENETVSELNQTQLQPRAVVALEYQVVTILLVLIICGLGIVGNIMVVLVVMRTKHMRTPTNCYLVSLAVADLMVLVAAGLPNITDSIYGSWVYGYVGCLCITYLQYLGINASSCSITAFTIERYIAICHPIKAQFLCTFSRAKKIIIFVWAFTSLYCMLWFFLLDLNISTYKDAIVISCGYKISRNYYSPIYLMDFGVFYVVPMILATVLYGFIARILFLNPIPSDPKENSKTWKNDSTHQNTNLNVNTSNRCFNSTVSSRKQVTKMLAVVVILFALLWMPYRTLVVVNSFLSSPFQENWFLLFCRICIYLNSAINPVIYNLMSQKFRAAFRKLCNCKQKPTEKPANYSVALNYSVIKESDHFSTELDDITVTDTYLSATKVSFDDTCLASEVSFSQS
#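 Enhancer read-out: after compound pinning and an initial kinetic agonist-mode read, an EC20 of TRH (10 nM final) was injected and fluo-8 calcium signal (Ex 480/Em 530) followed at 1 s/cycle for 100 cycles in TRHR-expressing cells.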
# TRHR agonist – qHTS for Small Molecule Agonists and Allosteric Enhancers of Human TRH Receptor: Primary Screen for Agonists; activation, % at 2 µM; Thyrotropin-releasing hormone receptor (Homo sapiens), P34981; 0.18% of 360,000 active; TRHR cells, calcium flux fluo-8, FDSS agonist mode; also: 0% is about no effect
#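 In this calcium-flux screen, cells bearing human TRHR are dye-loaded with fluo-8, baselined for 10 cycles, then exposed to library compounds; positive kinetic calcium responses during the agonist phase mark hits, with TRH as control.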
# D1 potentiator – Potentiators of Human D1 Dopamine Receptor: qHTS; D(1A) dopamine receptor (Homo sapiens), P21728; HEK293 TREx D1 cells, calcium flux, dopamine EC20 potentiation; potentiation, % at 10 µM; 0.036% of 360,000 active; AID 504651, 2011; in the data active = potentiation above about 30%; also: 0% is about no effect
# D1 ag – Allosteric Agonists of the Human D1 Dopamine Receptor: qHTS; D(1A) dopamine receptor (Homo sapiens), P21728; HEK293 T-REx D1 cells, calcium flux, agonist mode; activation, % at 2 µM; 1% of 360,000 active; AID 504660, 2011; also: 0% is about no effect
#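 Tetracycline-induced HEK293 TREx D1 cells, force-coupled to calcium signalling, were dye-loaded with a no-wash calcium kit. Compound was pin-added after a 10 s baseline. Fluorescence was read kinetically at 1 cycle/s for 180 s, with calcium rises flagged as agonism.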
# D1 antagonist – Antagonist of Human D 1 Dopamine Receptor: qHTS; D(1A) dopamine receptor (Homo sapiens), P21728; HEK293 TREx D1 cells, calcium flux, dopamine EC80; hits give low values; activity change, negative = inhibition, % at 10 µM; 3.2% of 360,000 active; AID 504652, 2011; in the data active = activity change below about -30%; also: % is scaled to controls: 0 for no effect and ±100 for the full control effect
#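 After overnight tetracycline induction at 30 C, force-coupled D1 HEK293 cells took up a no-wash calcium dye at room temperature. Compounds were added and monitored 180 s, and the response to EC80 dopamine was then recorded.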
# An asterisk follows results filed as active; · = not tested or not shown. Rule as the data show it, unless noted: active = activation above about 30%; inactive = the rest.
SMILES,TRHR PAM,TRHR agonist,D1 potentiator,D1 ag,D1 antagonist
O=[N+]([O-])c1ccc(OCC(O)CN(CCO)CCO)cc1 (stereo not drawn),-2.4,-0.4,-1.2,3.6,-34.7*
CCOC(=O)c1cnc2ccccc2c1Nc1cc(C(=O)O)ccc1C,36.6*,0.1,7.3,-1.4,3.5
CC(=O)c1ccc(O)c(CSc2nncn2C)c1,-6.7,0.6,-10.8,6.7,-31.9*
COc1ccc(-c2cn3cccnc3n2)cc1NC(=O)c1c(F)cccc1F,1.3,-0.2,-2.8,-0.8,-34.8*
COc1ccc(-c2nc(-c3ccccc3OC)no2)cc1OC,-7.9,-0.1,0.5,6.6,-36.1*
CC1CCN(CCNC(=O)CCS(=O)(=O)c2ccc(Br)cc2)CC1,1.7,-0.2,-6.3,1.1,-42.9*
CCOC(=O)c1sc(NC(=O)c2cccc(S(=O)(=O)N3CCN(C)CC3)c2)cc1C,-0.7,-1.1,-4.7,14.8,-35.4*
COc1ccc(-c2nc3scc(CCNS(=O)(=O)c4cccs4)n3n2)cc1,12.5,-0.7,-3.1,28.0,·
CCN(CC)CCN1C(=O)C(=O)/C(=C(/O)c2ccc(OC)cc2)C1c1ccco1 (stereo not drawn),-5.4,0.4,0.3,1.7,-34.0*
Cc1c(Cl)cccc1-n1nc(C)c2c(C(=O)NCc3ccccc3)cc(C3CC3)nc21,8.0,-0.3,1.9,1.3,-3.1
O=[N+]([O-])c1ccccc1CNc1ccc(F)c(Cl)c1,1.6,-1.0,7.0,-1.8,-0.7
Cc1nc2c(C(=O)NCc3ccccc3Cl)c[nH]n2c(=O)c1Cc1cccc(Cl)c1,-10.1,0.6,-0.4,-0.7,-26.1
CCCCOc1ccc(C(=O)NNC(=O)C2C3CCC(C3)C2C(=O)O)cc1 (stereo not drawn),0.4,-0.3,3.8,1.0,2.5
COc1ccc(N2CCN(CCCNC(=O)Nc3ccccc3Cl)CC2)cc1,-0.7,-0.6,-4.3,11.6,-5.9
O=C(Nc1cnc2ccccn2c1=O)c1ccc(F)cc1,1.1,0.6,-5.1,2.8,3.6
COC(=O)c1cc2sc(C)cc2n1CC(=O)Nc1ccc(C)cc1Cl,5.1,0.1,-2.3,-0.8,7.4
COc1ccc(CCNC(=O)CSc2cn(Cc3cccc(C)c3)c3ccccc23)cc1OC,-3.7,0.6,0.8,34.3*,10.2
CC1=CC(C)(C)N=C(Nc2ccc(C)cc2)S1,-4.5,0.5,-11.7,4.2,-33.0*
O=c1c2ccccc2nc(/C=C/c2c[nH]c3ccccc23)n1-c1ccc([N+](=O)[O-])cc1,-3.2,-0.1,-2.4,-0.3,-13.5
CC1CCC(C(C)C)C(OCC(O)CNC(C)c2ccccc2)C1 (stereo not drawn),1.7,-1.1,-0.7,32.8*,42.5
Cc1ccc(CNC(=O)C(=O)NCC2OCCN2S(=O)(=O)c2ccc(C)cc2)cc1 (stereo not drawn),-5.2,1.6,1.0,1.8,-11.7
Cc1cc(O)c(C(=O)c2cnc3c(c2)COc2ccccc2-3)cc1Cl,34.6*,-1.5,-1.1,0.1,1.8
O=C(CCC(=O)c1ccc(F)cc1)Nc1cccc(Br)c1,-11.3,0.0,0.9,0.4,-1.1
CCOC(=O)N1CCC(NC(=O)c2cc3c(-c4cccc(OC)c4)nn(C)c3s2)CC1,2.3,-0.5,-0.8,2.8,-43.2*
Cc1ccc(NC(=O)c2c(C)nc3sc(C(=O)Nc4ccc(F)cc4)c(N)c3c2-c2ccc(Cl)cc2)c(C)c1,7.3,0.2,0.1,-0.1,-12.3
SMILES,TRHR PAM,TRHR agonist,D1 potentiator,D1 ag,D1 antagonist
CCc1ccccc1NS(=O)(=O)c1ccc2c(c1)C(C)(C)C(=O)N2C,1.8,-0.2,-5.3,3.1,-2.9
CCOC(=O)CC1C(=O)NCCN1c1nc2ccc(C)cn2c(=O)c1/C=C1\SC(=S)N(CC(C)C)C1=O (stereo not drawn),-5.2,62.6*,-1.9,320.3*,-29.1
CCOc1ccc(CSC2=NCCN2)cc1Cl,-8.1,0.5,-9.2,13.6,-35.3*
CCOC(=O)c1sc(NC(=O)c2ccc(C)s2)cc1C,4.1,-0.3,-6.3,-0.8,25.0
CSc1ccc(CCNC(=O)c2c(C)nn(-c3ccc(F)cc3)c2-n2cccc2)cc1,4.0,1.3,-3.5,14.3,-13.4
Cc1ccc(N2CCN(C(=O)c3cnn(-c4ccc(C)c(C)c4)c3C3CCNCC3)CC2)c(C)c1,9.2,-1.2,-4.7,82.5*,2.9
Fc1ccc(Br)cc1C1C=C(c2ccc(Br)cc2)Nc2nnnn21 (stereo not drawn),12.7,0.5,-3.1,-1.3,-23.2
CC(C)(C)c1cc(C(=O)NCc2ccccc2)ccn1,-4.4,0.3,5.6,6.8,-32.1*
COc1ccc(Cn2ncc3c4sc(C)cc4n(C)c3c2=O)cc1F,5.1,-1.1,5.0,0.3,-12.6
COc1cc(-c2noc(-c3ccc(NCC4CCCO4)c([N+](=O)[O-])c3)n2)cc(OC)c1OC (stereo not drawn),-4.6,0.7,-3.8,9.0,-7.4
COc1cccc(NC(=O)NC(=O)c2c(C)cc(Cl)nc2Cl)c1,5.2,1.3,-4.4,1.6,-41.3*
Cc1ccccc1NC(=O)C1CCCN(C(=O)Nc2ccc(F)cc2)C1 (stereo not drawn),4.3,0.0,-9.8,0.3,11.8
CN1CCCN(C(=O)CC(c2ccccc2)c2ccccc2)CC1,-1.3,-1.1,-4.1,-0.3,7.9
CN(c1ccc(OCC(=O)OCC(=O)Nc2ccc(Br)cc2)cc1)S(=O)(=O)c1cccs1,-3.7,0.9,-6.2,6.3,-11.3
CCc1nnc(NC(=O)Cc2ccc(S(=O)(=O)N3CCCCC3)cc2)s1,-3.8,0.3,·,13.6,-32.4*
COc1ccc(CN(C)C(=S)Nc2ccc(Cl)cc2)cc1,1.4,-0.1,2.0,0.9,-2.2
CCCCOc1ccc(C(=O)NCCc2sc3nc(-c4ccc(OC)cc4)nn3c2C)cc1,14.6,1.1,-2.5,1.6,·
CCOc1ccccc1NC(=O)COC(=O)CN(C)S(=O)(=O)c1ccc(C)cc1,1.3,-0.3,-7.5,25.0,-45.1*
COc1ccc(CCNC(=S)Nc2cccc(C)c2)cc1,-6.3,-0.7,-6.5,-0.6,1.4
CCOc1ccc(NC(=O)CSc2ncc3c(n2)-c2ccccc2N(C)S3(=O)=O)cc1,8.7,-0.2,-4.7,3.7,13.3
